Data from PubChem BioAssay (NCI).
About 83,000 compounds went through this panel and 20% of them were active in at least one assay; those are over-represented in the sample as a whole.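 For each line, cells grew in 96-well plates with the test compound present at a single concentration for 48 hours.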 Values without a mark were called inactive. Calls of active or inactive are those of the source. How the source made its calls: active means growth percent below 10; inactive means the rest.

Columns and labels:
Experiment in all cases: NCI-60 one-dose screen, 48 h (100 = growth as untreated, 0 = no growth, -100 = all killed)
HCT-15 colon = conditions: 10 µM unless noted
HT29 colon = conditions: 10 µM unless noted
SNB-75 CNS = conditions: 10 µM unless noted
SNB-19 CNS = conditions: 10 µM unless noted
U251 CNS = conditions: 10 µM unless noted
PC-3 prostate = conditions: 10 µM unless noted
SK-MEL-5 melanoma = conditions: 10 µM unless noted
UACC-62 melanoma = conditions: 10 µM unless noted
LOX IMVI melanoma = conditions: 10 µM
SK-MEL-28 melanoma = conditions: 10 µM unless noted
SK-MEL-2 melanoma = conditions: 10 µM unless noted
EKVX NSCLC = conditions: 10 µM unless noted
SN12C renal = conditions: 10 µM unless noted
UO-31 renal = conditions: 10 µM unless noted
TK-10 renal = conditions: 10 µM unless noted
ACHN renal = conditions: 10 µM unless noted
CAKI-1 renal = conditions: 10 µM unless noted
A498 renal = conditions: 10 µM unless noted
CCRF-CEM leukemia = conditions: 10 µM unless noted
MOLT-4 leukemia = conditions: 10 µM unless noted

| Compound | growth (HCT-15 colon) | growth (HT29 colon) | growth (SNB-75 CNS) | growth (SNB-19 CNS) | growth (U251 CNS) | growth (PC-3 prostate) | growth (SK-MEL-5 melanoma) | growth (UACC-62 melanoma) | growth (LOX IMVI melanoma) | growth (SK-MEL-28 melanoma) | growth (SK-MEL-2 melanoma) | growth (EKVX NSCLC) | growth (SN12C renal) | growth (UO-31 renal) | growth (TK-10 renal) | growth (ACHN renal) | growth (CAKI-1 renal) | growth (A498 renal) | growth (CCRF-CEM leukemia) | growth (MOLT-4 leukemia) |
| --- | --- | --- | --- | --- | --- | --- | --- | --- | --- | --- | --- | --- | --- | --- | --- | --- | --- | --- | --- | --- |
| COC1=C[C@]23CCC(=O)N2CCc2cc4c(cc2[C@@H]3[C@@H]1OC(=O)[C@H](C)O)OCO4 | -1.4% (active) | 1.93% (active) | -10.6% (active) | -1.61% (active) | -3.63% (active) | 14.8% | -2.42% (active) | 31.5% | -57.2% (active) | 15.1% | 58.5% | 43% | 57.8% | 26.4% | 47.7% | 5.84% (active) | 15% | -9.89% (active) | 1.16% (active) | 2.59% (active) |
| O=C(Nc1ccccc1)N1CCN(c2cc(-c3cn(-c4ccccc4)nc3-c3cccc(O)c3)ccn2)CC1 | 21.4% | 75.8% | 101% | 81.9% | 63% | 43% | 40% | 50.4% | 69.1% | 73.2% | 57.4% | 77.1% | 88.8% | 55.1% | 129% | 81.7% | 70.3% | 103% | 36.8% | 33% |
| COc1c(F)ccc(C(=O)Nc2ccc3nc(NC(=O)C4CCCN(S(=O)(=O)c5ccc(Br)s5)C4)sc3c2)c1F (stereo not given) | 63% | 75.5% | 66.5% | 90.1% | 68% | 56.1% | 81.5% | 75.6% | 79.3% | 94.6% | 81.8% | 81.2% | 85.9% | 77.6% | 116% | 77.2% | 82.6% | 104% | 75% | 48.5% |
| Cn1cc(-c2nc(N)nnc2-c2c[nH]c3ccc(F)cc23)c2cc(Br)cnc21 | 3.56% (active) | -50.6% (active) | -15.8% (active) | 22.9% | 1.09% (active) | 8.22% (active) | -81.5% (active) | 13.3% | 13.9% | 24% | -27.7% (active) | 26.2% | 10.4% | 6.23% (active) | 26.2% | 12.2% | -10.9% (active) | -31.2% (active) | 5.12% (active) | -0.149% (active) |
| Cc1ccc(C(=O)NN2C(=O)/C(=C/C=C/c3ccc([N+](=O)[O-])o3)SC2=S)cc1 | -66.1% (active) | -74.3% (active) | -85% (active) | -100% (active) | -98.9% (active) | -15.1% (active) | -100% (active) | -92.4% (active) | -90.9% (active) | -94.3% (active) | -89.8% (active) | -97% (active) | -89.3% (active) | -100% (active) | -98.3% (active) | -100% (active) | -100% (active) | -73.3% (active) | 4.08% (active) | 9.73% (active) |
| CC1(C)CC[C@]2(C(=O)O)CC[C@]3(C)C(=CCC4[C@@]5(C)C[C@@H](O)[C@@H]6OC(c7ccccc7Br)OC[C@@]6(C)C5CC[C@]43C)C2C1 (stereo not given in full) | 8.96% (active) | 13.1% | 48.1% | 27.7% | 13.2% | 13.1% | 7% (active) | 28.5% | 13.5% | 39.5% | -1.06% (active) | 18.4% | 14.9% | 15.5% | 21% | 9.85% (active) | 14.6% | 23.7% | 13.1% | 10.5% |
| N/C(=N\c1nc2ccccc2s1)NC(=O)Nc1c(Cl)cccc1Cl | 26.1% | 8.87% (active) | 27.7% | 54.7% | 27.9% | 63.2% | 22.4% | 23.6% | 24.7% | 50.6% | 6% (active) | 37.6% | 30.4% | 47.6% | 93.8% | 48.1% | 32% | 94.3% | 30% | 30% |
| Brc1ccc(-c2n(Cc3ccc4ccccc4c3)c(-c3ccccc3)c(-c3ccccc3)[n+]2Cc2ccc3ccccc3c2)cc1 | -85.4% (active) | -98.9% (active) | -97.9% (active) | -93.4% (active) | -97.8% (active) | -29.3% (active) | -98.6% (active) | -88.8% (active) | -92.6% (active) | -96.3% (active) | -90.1% (active) | -86.7% (active) | -85.4% (active) | -79% (active) | -92.5% (active) | -100% (active) | -97% (active) | -94% (active) | -10.5% (active) | -5.89% (active) |
| C#CCOc1cc(N(CC)CC)ccc1C(C(=O)NC(C)(C)C)N(C(=O)C1CCc2cc(F)ccc2O1)c1ccc(F)c(Cl)c1 (stereo not given) | 51.1% | 79% | 59% | 60.5% | 45.1% | 25.7% | 61.1% | 45.8% | 52.9% | 75.5% | -6.45% (active) | 54.4% | 55.8% | 47.2% | 85.2% | 61.6% | 41.1% | 73% | 52.8% | 21.2% |
| Cc1ccc(-c2nc(Nc3ccccc3S(N)(=O)=O)c3ccccc3n2)cc1 | 40.1% | 95% | 91% | 89% | 57.5% | 64.4% | 87% | 70.7% | 9.36% (active) | 107% | 102% | 74.1% | 51.8% | 50.4% | 151% | 74% | 78% | 118% | 76.1% | 78.5% |
| CN(C)c1nc(NCCNS(=O)(=O)c2ccc(C(=O)/C=C/c3ccc(C(F)(F)F)cc3)cc2)nc(Nc2ccc(F)cc2)n1 | -92.5% (active) | -94% (active) | 54.6% | 25.2% | -99.2% (active) | -33.5% (active) | 16.2% | -5.71% (active) | -100% (active) | -80% (active) | -7.74% (active) | 13.6% | -99.1% (active) | 25.5% | 26.2% | 1.99% (active) | 4.56% (active) | 49.6% | 10.1% | 0.0408% (active) |
| N/C(=N\c1nc2ccccc2s1)NC(=O)Nc1ccccc1Br | -4.76% (active) | -61.1% (active) | -33.3% (active) | 2.22% (active) | -53.3% (active) | 34.6% | -55.3% (active) | -7.53% (active) | -75.7% (active) | 28.5% | -0.501% (active) | 27.1% | -39.3% (active) | 11.3% | -15.6% (active) | -39.3% (active) | -17.4% (active) | 26.2% | 12.6% | 21.5% |
| COC(=O)/C=C/c1cccc2c1C(=O)NC(C)(c1cc3ccccc3oc1=O)N2 (stereo not given) | 36.3% | 69.8% | 41.6% | 81.5% | 57.9% | 58.9% | 78.5% | 42.8% | 38.9% | 75.4% | -2.01% (active) | 78.2% | 73.8% | 31.3% | 49% | 30.8% | 20.7% | 49.7% | 83.7% | 63% |
| CCOC(=O)C1=C(N)N(c2ccccc2)C2=C(C(=O)CC(C)(C)C2)C1c1ccc([N+](=O)[O-])cc1 (stereo not given) | 86.4% | 99.4% | 104% | 94% | 101% | 68% | 96.5% | 66.6% | 85.5% | 105% | 97.2% | 86.4% | 98.4% | 95.7% | 113% | 87.9% | 68.4% | 114% | 89.1% | 78.3% |
| C#CCOc1cc(N(CC)CC)ccc1C(C(=O)NC(C)(C)C)N(C(=O)C1CCc2cc(F)ccc2O1)c1ccc(Br)cc1 (stereo not given) | 65.4% | 77.3% | 98.9% | 91.5% | 87.2% | 38.8% | 81% | 61% | 35.9% | 80.2% | 110% | 55.3% | 76.9% | 51% | 116% | 83.2% | 58.7% | 135% | 63.6% | 21.8% |
